For nine molecules, growth results are on record in PubChem BioAssay (NCI).

Among the test systems are SR leukemia; OVCAR-8 ovarian; OVCAR-5 ovarian; OVCAR-4 ovarian; SK-OV-3 ovarian; IGROV1 ovarian; OVCAR-3 ovarian; HS 578T breast; NCI/ADR-RES ovarian; T-47D breast; BT-549 breast; MDA-MB-435 melanoma; SW-620 colon; MCF7 breast; HCC-2998 colon; KM12 colon; HCT-116 colon.
Holding throughout (assay): NCI-60 one-dose screen, 48 h (100 = growth as untreated, 0 = no growth, -100 = all killed)
Details in all cases: 10 µM unless noted

SMILES strings stand for the structures. The panel holds about 83,000 compounds, 20% with a hit somewhere; the sample as a whole holds those more often.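 Plates (96-well) were seeded with cells, treated with compound at one concentration, and incubated for 48 hours before percent growth was determined.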 Values without a mark were called inactive. Calls of active or inactive are those of the source. Rule for the calls: active = growth percent below 10; inactive = the rest.

As for `Nc1[nH]nc2nc(-c3ccccc3)n3c4ccccc4nc3c12`, the growth in the assay with SR leukemia was 92.2%; with OVCAR-8 ovarian, 98.8%; with OVCAR-5 ovarian, 106%; in the assay on OVCAR-4 ovarian, 101%; in the assay with SK-OV-3 ovarian, 93%; in the assay with IGROV1 ovarian, 77.9%. Also, the growth in the assay on OVCAR-3 ovarian is 106%; with HS 578T breast, 106%; in the assay with NCI/ADR-RES ovarian, 104%; in the assay on T-47D breast, 90.1%; in the assay with BT-549 breast, 105%; in the assay on MDA-MB-435 melanoma it was 98.7%. The growth with SW-620 colon was 95.8%; in the assay with MCF7 breast it was 92.7%; with HCC-2998 colon, 110%; in the assay with KM12 colon it was 104%.
For `ClCCn1cnc2c(SCc3ccccc3)ncnc21`, the growth in the assay with SR leukemia is 43.6%; in the assay with OVCAR-8 ovarian, 41.8%; with OVCAR-5 ovarian it was 101%; in the assay with OVCAR-4 ovarian, 81.8%; with SK-OV-3 ovarian, 62.5%; in the assay with IGROV1 ovarian, 133%. The growth in the assay with OVCAR-3 ovarian was 73.4%; in the assay with HS 578T breast, 62.8%; in the assay with NCI/ADR-RES ovarian, 57.1%; with BT-549 breast, 70.4%; with MDA-MB-435 melanoma, 51.8%; in the assay with SW-620 colon it was 39.4%. The growth in the assay on MCF7 breast is 42.5%; with HCT-116 colon it was 31.5%; in the assay with HCC-2998 colon, 57.4%; with KM12 colon, 53.2%.
`C=C(C)[C@@H]1CC[C@]2(C(=O)N3CCN(C)CC3)CC[C@]3(C)[C@H](CC[C@@H]4[C@@](C)(CCC(=O)O)[C@H](C(=C)C)CC[C@]43C)[C@@H]12`: the growth in the assay on SR leukemia was 56.9%; with OVCAR-8 ovarian it was 88.9%; in the assay on OVCAR-5 ovarian, 111%; in the assay on OVCAR-4 ovarian, 97%; in the assay with SK-OV-3 ovarian, 89.6%; in the assay on IGROV1 ovarian it was 104%. The growth is 88.8% in the assay on OVCAR-3 ovarian; 86.7% in the assay on HS 578T breast; 92.4% in the assay with NCI/ADR-RES ovarian; 85.7% in the assay on T-47D breast; 96.8% with BT-549 breast; 93.6% with MDA-MB-435 melanoma. In addition, the growth with SW-620 colon was 99.7%; in the assay with MCF7 breast it was 82.8%; in the assay on HCC-2998 colon, 93.8%; with KM12 colon, 68.7%.
Turning to `COc1ccc(-c2cc(-c3cccnc3)nc3sc4c(N)c(C(C)=O)c(-c5ccccc5)nc4c23)cc1OC`, the growth with SR leukemia is 75.4%; with OVCAR-8 ovarian it was 84.9%; with OVCAR-5 ovarian, 89.5%; in the assay on OVCAR-4 ovarian, 90.7%; with SK-OV-3 ovarian, 110%; in the assay on IGROV1 ovarian it was 98.5%. Further, the growth in the assay on OVCAR-3 ovarian is 82.4%; with HS 578T breast, 45.6%; in the assay on NCI/ADR-RES ovarian, 79%; in the assay on T-47D breast, 59.4%; in the assay with BT-549 breast it was 34.9%; in the assay on MDA-MB-435 melanoma, 45.7%. The growth is 109% with SW-620 colon; 65.3% in the assay with MCF7 breast; 67.6% in the assay on HCT-116 colon; 80.1% with HCC-2998 colon; 76.2% with KM12 colon.
Take `CCN1C(=O)N(c2ccccc2)C2NC(=S)N(/N=C/C=C/c3ccccc3OC)C21` (centres undefined): the growth with SR leukemia is 17.4%; in the assay on OVCAR-8 ovarian it was 9.48% (active); with OVCAR-5 ovarian, 27.8%; with OVCAR-4 ovarian it was 45.5%; in the assay on SK-OV-3 ovarian it was 31.6%; in the assay with IGROV1 ovarian, 3.96% (active). For the same molecule, the growth with OVCAR-3 ovarian was 4.35% (active); in the assay with HS 578T breast, 20.2%; with NCI/ADR-RES ovarian, 6.95% (active); in the assay with T-47D breast it was 42.3%; in the assay on BT-549 breast, 20.4%; with MDA-MB-435 melanoma, -27.5% (active). Further, the growth was 22.2% with SW-620 colon; 7.64% (active) with MCF7 breast; 9.02% (active) with HCT-116 colon; 14.8% in the assay with HCC-2998 colon; 11.3% in the assay on KM12 colon.
`C=CCn1cc(-c2nc3ccccc3s2)c2cc(-c3ccc4c5c(cccc35)C(=O)N(CCO)C4=O)ccc21`: the growth was 104% in the assay with SR leukemia; 91.2% in the assay with OVCAR-8 ovarian; 92.9% in the assay on OVCAR-5 ovarian; 99.6% with OVCAR-4 ovarian; 107% with SK-OV-3 ovarian; 77.7% in the assay on IGROV1 ovarian. In addition, the growth in the assay on OVCAR-3 ovarian is 105%; in the assay with HS 578T breast, 104%; with NCI/ADR-RES ovarian, 98.3%; in the assay with T-47D breast, 78.1%; in the assay with BT-549 breast, 99.4%; in the assay with MDA-MB-435 melanoma, 109%. The growth with SW-620 colon is 98.9%; with MCF7 breast, 80.2%; in the assay on HCT-116 colon it was 96.7%; in the assay on HCC-2998 colon, 101%; with KM12 colon, 105%.
For `Cc1ccc(S(=O)(=O)c2nc(-c3ccccc3)oc2SCC(N)=O)cc1`, the growth was 94.6% in the assay on SR leukemia; 111% with OVCAR-8 ovarian; 86.9% in the assay on OVCAR-5 ovarian; 99.6% in the assay on OVCAR-4 ovarian; 98.3% in the assay on SK-OV-3 ovarian; 101% in the assay on IGROV1 ovarian. Further, the growth is 94.9% with OVCAR-3 ovarian; 101% in the assay on HS 578T breast; 99.5% in the assay on NCI/ADR-RES ovarian; 76.3% in the assay with T-47D breast; 106% in the assay on BT-549 breast; 105% with MDA-MB-435 melanoma. For the same molecule, the growth with SW-620 colon was 104%; in the assay on MCF7 breast it was 96%; in the assay with HCT-116 colon, 85.7%; in the assay on HCC-2998 colon it was 105%; with KM12 colon, 97.9%.
Take `O=C(C[C@]1(O)C(=O)Nc2ccc(Br)cc21)c1ccco1`: the growth with SR leukemia is 97.9%; in the assay on OVCAR-8 ovarian it was 98.2%; in the assay on OVCAR-5 ovarian it was 106%; with OVCAR-4 ovarian it was 104%; in the assay with SK-OV-3 ovarian it was 95.2%; in the assay on IGROV1 ovarian, 92.7%. The growth was 102% with OVCAR-3 ovarian; 102% in the assay on HS 578T breast; 104% in the assay with T-47D breast; 109% in the assay on BT-549 breast; 112% with MDA-MB-435 melanoma; 95.5% in the assay on SW-620 colon. The growth is 94.2% with MCF7 breast, 105% in the assay on HCT-116 colon, 115% with HCC-2998 colon and 101% with KM12 colon.
Turning to `O=[N+]([O-])c1c(O)c(Cl)cc(Cl)c1Cl`, the growth in the assay on SR leukemia was 87.9%; in the assay with OVCAR-8 ovarian, 101%; with OVCAR-5 ovarian, 91.6%; in the assay on OVCAR-4 ovarian, 109%; with SK-OV-3 ovarian, 99.2%; with IGROV1 ovarian it was 111%. Moreover, the growth with OVCAR-3 ovarian was 111%; with HS 578T breast, 117%; in the assay with NCI/ADR-RES ovarian it was 95.6%; in the assay on T-47D breast, 97.6%; in the assay with BT-549 breast it was 106%; with MDA-MB-435 melanoma it was 114%. Besides, the growth was 115% with SW-620 colon; 98.8% in the assay on MCF7 breast; 100% with HCT-116 colon; 96.5% with HCC-2998 colon; 112% with KM12 colon.
